# Assay results as given in PubChem BioAssay (NCI).
# Compounds without any hit were thinned out: in the full panel of roughly 79,000, 15% have a hit. A number with no mark means an inactive call. Calls of active or inactive are those of the source. Rule as the data show it: active = growth inhibition above about 70%; inactive = the rest.
# Assay: NCI Yeast Anticancer Drug Screen. Data for the mec2-1 strain (AID 157)
# Details: S. cerevisiae mec2-1 strain, at 5.0 µM (retest, dose inferred, filed as 0.5), active compounds read high
# How it was run: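 Yeast mec2-1 mutant treated with compound. Readout: growth inhibition vs vehicle controls.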
row,Structure (SMILES),growth inhibition
1,CCC/C(Cl)=N\OC(=O)Nc1cccc(C(F)(F)F)c1,16%
2,[O-][n+]1c2ccc(O)cc2nc2ccc(Cl)cc21,5%
3,Clc1ccccc1C1OC1c1ccccc1Cl (stereo not drawn),55%
4,c1ccc2c(c1)c1ncccc1c1nccnc21,-47%
5,CC(=O)Nc1ccc2c(c1)C(=Nc1ccc(C(=O)O)cc1)c1ccccc1-2,-3%
6,COc1ccc(OC)c2cc3ccccc3cc12,63%
7,COc1cc(C2c3cc4c(cc3OC(NNc3ccccc3)C2C)OCO4)cc(OC)c1OC (stereo not drawn),10%
8,O=C1c2cc([N+](=O)[O-])ccc2-c2cccc(F)c21,1%
9,CCCCCCCCCCCC(=O)N(C)C,42%
10,CCCCCCCCCCCC1=C(O)C(=O)C=C(O)C1=O,9%
11,Cc1ccc(CSC(N)=Nc2ccccc2)cc1C,-11%
12,CCCCCCCCCCC1CCC(=O)O1 (stereo not drawn),5%
13,O=[N+]([O-])c1cc(CCl)ccc1CCl,-7%
14,Nc1ccc2c(c1)C(=O)c1cccc(N)c1C2=O,17%
15,CCCCCCCCCCNC(=O)OCC,-7%
16,CC1=C(C)Cc2c(O)ccc(O)c2C1,30%
17,COc1ccc2c(c1)C(=O)c1ccccc1C2,-4%
18,CCC(=O)OCCn1c2nc(=O)[nH]c(=O)c-2nc2cc(C)c(C)cc21,3%
19,O=C(OCCN1CCCCCC1)C(c1ccsc1)C1CCCCC1 (stereo not drawn),-5%
20,Oc1c(Br)cc(Br)cc1C1CCCCC1,71% (active)

row,Structure (SMILES),growth inhibition
1,CC1(C)[C@@H]2CC[C@]1(C)[C@H](OC(=O)CSC#N)C2,8%
2,S=C(N/N=C(/c1ccccc1)c1ccccn1)N1CCCCCC1,24%
3,Cc1ccc2[nH]c3c(C)c4cc[n+](C)cc4c(C)c3c2c1,15%
4,CNC(=O)OCc1c(COC(=O)NC)c(-c2ccc(-c3ccccc3)cc2)n(C)c1C,16%
5,COc1ccccc1/C=C1\Sc2scc(-c3cccc([N+](=O)[O-])c3)[n+]2C1=O,16%
6,O=[N+]([O-])c1ccc2c(c1)C(N1CCN(CCO)CC1)Cc1ccc(F)cc1S2 (stereo not drawn),0%
7,Cc1ccc(CCC2=CCCc3c2ccc2ccccc32)cc1,44%
8,O=[N+]([O-])c1cccc2nccc(NCCCO)c12,13%
9,Cc1ccc(-n2cc(-c3ccc(Cl)cc3)c(C#N)c2N)cc1,-3%
10,Cc1ccc(S/N=C\c2ccccc2O)cc1,-48%
11,O=C(O)C1OC1(c1cccc(Cl)c1)c1ccccc1Cl (stereo not drawn),57%
12,NC(=S)N/N=C\c1nccc2ccccc12,50%
13,Clc1cccc(C(Nc2nncs2)Nc2nncs2)c1Cl,1%
14,O=C(OCC=C1CCCC1)c1cc([N+](=O)[O-])cc([N+](=O)[O-])c1,3%
15,O=C(Nc1ccccc1)C(=O)C(C(=O)c1ccccc1)C(c1ccccc1)c1ccccc1 (stereo not drawn),-11%
16,N#CN1C2CCC1CC(=O)C2,63%
17,COc1ccccc1C(=O)OCC1CCCN2CCCCC12 (stereo not drawn),53%
18,CCNc1nnc(CSc2nc(-c3ccccc3)c(-c3ccccc3)[nH]2)s1,-8%
19,O=C1c2ccccc2-c2n[nH]c3cccc1c23,100% (active)

# Same assay, conditions: S. cerevisiae mec2-1 strain, at 11.0 µM, active compounds read high
row,Structure (SMILES),growth inhibition
1,CCC/C(Cl)=N\OC(=O)Nc1cccc(C(F)(F)F)c1,19%
2,[O-][n+]1c2ccc(O)cc2nc2ccc(Cl)cc21,25%
3,Clc1ccccc1C1OC1c1ccccc1Cl (stereo not drawn),-94%
4,c1ccc2c(c1)c1ncccc1c1nccnc21,0%
5,CC(=O)Nc1ccc2c(c1)C(=Nc1ccc(C(=O)O)cc1)c1ccccc1-2,9%
6,COc1ccc(OC)c2cc3ccccc3cc12,-6%
7,COc1cc(C2c3cc4c(cc3OC(NNc3ccccc3)C2C)OCO4)cc(OC)c1OC (stereo not drawn),16%
8,O=C1c2cc([N+](=O)[O-])ccc2-c2cccc(F)c21,13%
9,CCCCCCCCCCCC(=O)N(C)C,-27%
10,CCCCCCCCCCCC1=C(O)C(=O)C=C(O)C1=O,63%
11,Cc1ccc(CSC(N)=Nc2ccccc2)cc1C,-11%
12,CCCCCCCCCCC1CCC(=O)O1 (stereo not drawn),0%
13,O=[N+]([O-])c1cc(CCl)ccc1CCl,37%
14,Nc1ccc2c(c1)C(=O)c1cccc(N)c1C2=O,38%
15,CCCCCCCCCCNC(=O)OCC,-6%
16,CC1=C(C)Cc2c(O)ccc(O)c2C1,-3%
17,COc1ccc2c(c1)C(=O)c1ccccc1C2,-1%
18,CCC(=O)OCCn1c2nc(=O)[nH]c(=O)c-2nc2cc(C)c(C)cc21,-2%
19,O=C(OCCN1CCCCCC1)C(c1ccsc1)C1CCCCC1 (stereo not drawn),17%
20,Oc1c(Br)cc(Br)cc1C1CCCCC1,5%

row,Structure (SMILES),growth inhibition
1,CC1(C)[C@@H]2CC[C@]1(C)[C@H](OC(=O)CSC#N)C2,27%
2,S=C(N/N=C(/c1ccccc1)c1ccccn1)N1CCCCCC1,4%
3,Cc1ccc2[nH]c3c(C)c4cc[n+](C)cc4c(C)c3c2c1,8%
4,CNC(=O)OCc1c(COC(=O)NC)c(-c2ccc(-c3ccccc3)cc2)n(C)c1C,3%
5,COc1ccccc1/C=C1\Sc2scc(-c3cccc([N+](=O)[O-])c3)[n+]2C1=O,99% (active)
6,O=[N+]([O-])c1ccc2c(c1)C(N1CCN(CCO)CC1)Cc1ccc(F)cc1S2 (stereo not drawn),-4%
7,Cc1ccc(CCC2=CCCc3c2ccc2ccccc32)cc1,-5%
8,O=[N+]([O-])c1cccc2nccc(NCCCO)c12,-3%
9,Cc1ccc(-n2cc(-c3ccc(Cl)cc3)c(C#N)c2N)cc1,-4%
10,Cc1ccc(S/N=C\c2ccccc2O)cc1,-11%
11,O=C(O)C1OC1(c1cccc(Cl)c1)c1ccccc1Cl (stereo not drawn),2%
12,NC(=S)N/N=C\c1nccc2ccccc12,97% (active)
13,Clc1cccc(C(Nc2nncs2)Nc2nncs2)c1Cl,7%
14,O=C(OCC=C1CCCC1)c1cc([N+](=O)[O-])cc([N+](=O)[O-])c1,13%
15,O=C(Nc1ccccc1)C(=O)C(C(=O)c1ccccc1)C(c1ccccc1)c1ccccc1 (stereo not drawn),10%
16,N#CN1C2CCC1CC(=O)C2,-54%
17,COc1ccccc1C(=O)OCC1CCCN2CCCCC12 (stereo not drawn),0%
18,CCNc1nnc(CSc2nc(-c3ccccc3)c(-c3ccccc3)[nH]2)s1,-8%
19,O=C1c2ccccc2-c2n[nH]c3cccc1c23,-5%
